Measured values reported in publication PMC5540273 (PLoS ONE, 2017).

Tests used:
Details in all cases: concentration: 1 μM,replicates: in singlicate; n = 1
[1] = system: DYRK1B
[2] = system: DYRK2
[3] = system: EGFR
[4] = system: EIF2AK1
[5] = system: EPHA1
[6] = system: EPHA2
[7] = system: EPHA3
[8] = system: EPHA4
[9] = system: EPHA5
[10] = system: EPHA6
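Also: KINOMEscan kinase panel screen.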

| Structure (SMILES) | %Inh [1] | %Inh [2] | %Inh [3] | %Inh [4] | %Inh [5] | %Inh [6] | %Inh [7] | %Inh [8] | %Inh [9] | %Inh [10] |
| --- | --- | --- | --- | --- | --- | --- | --- | --- | --- | --- |
| N#Cc1cccc(C(=O)NC2CCN(c3ccnc(Nc4ccc(F)cc4)n3)C2)c1 (stereo not drawn) [GSK1379708] | 0% | 0% | 14% | 0% | 1% | 0% | 0% | 0% | 0% | 2% |
| CS(=O)c1ccc(-c2coc3ccc(-c4n[nH]c(=O)o4)cc23)cc1 (stereo not drawn) | 68% | 10% | 0% | 3% | 0% | 0% | 0% | 0% | 0% | 0% |
| O=C(Nc1ccc(Oc2ccc3nc(NC(=O)C4CC4)cn3n2)c(F)c1)c1cccn(-c2ccccc2)c1=O | 30% | 0% | 13% | 0% | 51% | 74% | 0% | 26% | 11% | 37% |
| COc1cc(Nc2nccc(N3CCC(NC(=O)c4cccc(C#N)c4)C3)n2)cc(OC)c1OC (stereo not drawn) [GSK1379751] | 15% | 0% | 29% | 0% | 11% | 2% | 0% | 4% | 0% | 0% |
| C[C@@H](Oc1cc(-n2cnc3cc(-c4cnn(C)c4)ccc32)sc1C(N)=O)c1ccccc1Cl [GSK580432] | 0% | 21% | 28% | 15% | 19% | 29% | 20% | 7% | 0% | 28% |
| NC(=O)c1ccc(-c2cc3ncnc(SCC(=O)O)c3s2)cc1 | 57% | 47% | 0% | 0% | 0% | 0% | 0% | 17% | 0% | 21% |
| O=C(NOCC1CC1)c1cc(Br)c(F)c(F)c1Nc1ccc(I)cc1Cl | 17% | 0% | 0% | 0% | 0% | 0% | 0% | 0% | 0% | 0% |
| Cn1ccc2ncnc(Oc3ccc(NC(=O)Nc4cccc(C(F)(F)F)c4)c(F)c3)c21 | 0% | 0% | 12% | 0% | 51% | 94.6% | 58% | 85% | 85% | 97.7% |
| O=C1NCCc2[nH]c(-c3ccncc3)cc21 | 97.6% | 97.1% | 0% | 0% | 2% | 0% | 0% | 30% | 31% | 41% |
| Cc1cccc(-c2nc(Nc3ccncc3)c3sccc3n2)n1 [GW869641] | 9% | 35% | 16% | 17% | 0% | 0% | 26% | 8% | 23% | 16% |
| COC(=O)c1cccc(NC(=O)NC2CCN(c3ccnc(Nc4cc(OC)c(OC)c(OC)c4)n3)C2)c1 (stereo not drawn) [GSK1379767] | 15% | 2% | 33% | 0% | 0% | 16% | 15% | 6% | 0% | 0% |
| C[C@@H](Oc1cc(-n2cnc3ccc(-c4ccncc4)cc32)sc1C(N)=O)c1ccccc1Cl [GSK483724] | 91.5% | 48% | 36% | 4% | 17% | 19% | 0% | 2% | 0% | 16% |
| CS(=O)(=O)c1cccc(CNc2nc(Nc3ccc4c(c3)[C@@H]3C[C@@H]4CNC3=O)ncc2C(F)(F)F)c1 | 6% | 12% | 5% | 0% | 12% | 2% | 6% | 2% | 0% | 11% |
| CN(c1ccc2c(c1)nc(NCc1ccc(F)cc1)n2C)c1ccnc(Nc2ccc(CS(C)(=O)=O)cc2)n1.Cl [GW813244] | 4% | 30% | 18% | 0% | 0% | 12% | 5% | 20% | 0% | 23% |
| CC(C)S(=O)(=O)N1CCN(Cc2ccc3c(c2)nc(NC(=O)c2ccsc2)n3C[C@H](O)c2ccccc2)CC1 [GW635815] | 70% | 21% | 20% | 1% | 0% | 0% | 11% | 15% | 0% | 7% |
| CCCC(=O)Nc1n[nH]c2ncccc12 [SB-601436] | 0% | 2% | 11% | 0% | 8% | 0% | 0% | 14% | 0% | 25% |
| COc1cccc(C2=C(Nc3cccc(Cl)c3)C(=O)NC2=O)c1 [SB-341556] | 0% | 2% | 25% | 9% | 18% | 19% | 0% | 23% | 0% | 13% |

| Structure (SMILES) | %Inh [1] | %Inh [2] | %Inh [3] | %Inh [4] | %Inh [5] | %Inh [6] | %Inh [7] | %Inh [8] | %Inh [9] | %Inh [10] |
| --- | --- | --- | --- | --- | --- | --- | --- | --- | --- | --- |
| Cn1ccc2ncnc(Oc3ccc(NC(=O)Nc4cncc(C(F)(F)F)c4)c(Cl)c3)c21 | 5% | 0% | 0% | 0% | 17% | 81% | 92.5% | 57% | 45% | 97.5% |
| Cc1nnc(-c2ccc3occ(-c4ccc(S(C)=O)cc4)c3n2)o1 (stereo not drawn) | 0% | 0% | 0% | 0% | 0% | 3% | 4% | 23% | 1% | 17% |
| O=C(Nc1cccc(C(F)(F)F)c1)c1cccc(Oc2ccc3nccn3n2)c1 | 14% | 6% | 13% | 0% | 7% | 42% | 11% | 17% | 11% | 10% |
| CS(=O)(=O)Nc1ccc(-c2ccnc3[nH]ccc23)cc1 [GSK993273] | 84% | 44% | 17% | 1% | 19% | 0% | 0% | 20% | 0% | 6% |
| COc1cccc(CNC(=O)NC2CCN(c3ccnc(Nc4cc(OC)c(OC)c(OC)c4)n3)C2)c1 (stereo not drawn) [GSK1379765] | 17% | 9% | 28% | 0% | 11% | 30% | 0% | 3% | 0% | 15% |
| Cc1ccn2nc(-c3ccc(F)cc3)c(-c3ccncc3)c2c1.Cl [GW457859] | 10% | 0% | 49% | 8% | 2% | 83% | 19% | 0% | 0% | 4% |
| CCN1CCN(CCCC(=O)Nc2n[nH]c3nc(-c4ccc(O)cc4)c(Br)cc23)CC1 [SB-731579] | 77% | 74% | 0% | 71% | 0% | 0% | 6% | 0% | 0% | 0% |
| C[C@@H](Oc1cc(-n2cnc3cc(-c4ccncc4)ccc32)sc1C(N)=O)c1ccccc1Cl [GSK479719] | 18% | 31% | 28% | 18% | 0% | 29% | 100% | 21% | 0% | 29% |
| COC(=O)c1cccc(NC(=O)NC2CCN(c3ccnc(NCc4ccc(F)cc4)n3)CC2)c1 [GSK1379860] | 21% | 2% | 51% | 0% | 0% | 10% | 0% | 6% | 0% | 8% |
| CN1CCN(CCNc2nc3cc(Oc4ccc(NC(=O)Nc5cc(C(F)(F)F)ccc5F)cc4)ccc3[nH]2)CC1.Cl.Cl [GW768504] | 15% | 0% | 0% | 0% | 0% | 4% | 0% | 28% | 0% | 51% |
| CN1CCN(CCCNc2nccc(-c3c(-c4ccc(F)cc4)nn4cc(C(N)=O)ccc34)n2)CC1 [GW622475] | 100% | 19% | 38% | 8% | 51% | 28% | 31% | 0% | 0% | 21% |
| C[C@@H]1CNc2c(sc3ccc4nc(-c5ccncc5)ccc4c23)C(=O)N1 | 88% | 18% | 0% | 12% | 7% | 0% | 0% | 15% | 1% | 11% |
| Cc1ccc2c(-c3ccnc(Nc4ccc(C(F)(F)F)cc4)n3)cnn2n1 [GW819776] | 65% | 29% | 0% | 0% | 0% | 0% | 0% | 8% | 1% | 8% |
| Cc1ccc(C(=O)Nc2ccc(Oc3ccc4nc(NC(=O)C5CC5)cn4c3)c(F)c2)c(=O)n1-c1ccccc1 | 39% | 0% | 0% | 0% | 91.8% | 98.5% | 49% | 90.1% | 45% | 95.4% |
| CC(=O)Nc1nc2cnc(Nc3cc(NC(=O)c4cccc(CC(C)(C)C#N)c4)ccc3C)nc2s1 | 31% | 0% | 0% | 30% | 0% | 84% | 65% | 54% | 21% | 38% |
| Cn1cc(-c2cccc3c(N)c(C(N)=O)nnc23)cn1 | 8% | 70% | 22% | 18% | 0% | 0% | 24% | 0% | 14% | 17% |
